# In PubChem BioAssay (Tox21):
# Results filed as inconclusive are left out. Entries that show only a call come without a potency. A number with no mark means an inactive call. The source made the active and inactive calls. Calls come from the whole dose curve; as a rule, active = well fitted activation curve with a large enough effect in the signal ratio in the repeat runs (not every such curve was filed as active); inconclusive = weak or mixed curves, or effect the other way; inactive = no such curve, though single readings can be large or run the other way; the % refers to the signal ratio.
# Molecular target: Glucocorticoid receptor (Homo sapiens) (UniProt P04150)
# Sequence (P04150 whole entry, looked up): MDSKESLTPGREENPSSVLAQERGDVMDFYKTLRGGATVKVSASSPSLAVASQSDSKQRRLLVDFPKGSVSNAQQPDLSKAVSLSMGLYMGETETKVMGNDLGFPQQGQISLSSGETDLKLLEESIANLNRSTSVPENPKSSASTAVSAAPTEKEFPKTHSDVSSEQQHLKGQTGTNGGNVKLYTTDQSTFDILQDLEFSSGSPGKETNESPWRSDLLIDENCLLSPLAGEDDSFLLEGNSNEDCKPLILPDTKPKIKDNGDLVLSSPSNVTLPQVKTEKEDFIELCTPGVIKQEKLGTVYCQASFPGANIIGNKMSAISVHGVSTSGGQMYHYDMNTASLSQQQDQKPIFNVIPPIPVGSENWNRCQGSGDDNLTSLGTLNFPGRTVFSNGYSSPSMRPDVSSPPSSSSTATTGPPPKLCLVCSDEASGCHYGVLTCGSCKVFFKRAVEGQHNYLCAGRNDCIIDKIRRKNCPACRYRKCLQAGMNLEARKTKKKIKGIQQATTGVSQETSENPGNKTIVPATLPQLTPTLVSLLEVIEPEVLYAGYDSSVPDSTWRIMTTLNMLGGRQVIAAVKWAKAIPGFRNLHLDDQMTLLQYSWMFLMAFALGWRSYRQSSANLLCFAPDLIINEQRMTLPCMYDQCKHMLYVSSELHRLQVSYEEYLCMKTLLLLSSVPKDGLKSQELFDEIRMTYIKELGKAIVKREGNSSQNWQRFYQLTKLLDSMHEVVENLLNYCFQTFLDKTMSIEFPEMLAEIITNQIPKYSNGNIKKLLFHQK
# Test: qHTS assay to identify small molecule agonists of the glucocorticoid receptor (GR) signaling pathway (AID 720691)
# Details: GR-bla HeLa, beta-lactamase reporter ratio, 18 h; activation: at 62.4 µM (top of the series) unless noted
# From the text: U.S. Tox21 Program National Center for Advancing Translational Sciences [NCATS] NIH Chemical Genomics Center [NCGC] U.S. Environmental Protection Agency [EPA] National Institutes of Environmental Health Sciences [NIEHS] National Toxicology Program [NTP] U.S. Food and Drug Administration [FDA] Tox21 Assay Overview: The Glucocorticoid receptor (GR) is one of the members of the nuclear receptor family of ligand-dependent transcription factors. GR plays a critical role in carbohydrate, protein and lipid metabolisms and programmed cell death. CellSensor GR-bla HeLa cell line (Invitrogen) contains a beta-lactamase reporter gene under the control of the glucocorticoid response element stably integrated into HeLa cells, a cervical cancer cell line that expresses glucocorticoid receptor. The activation of the reporter gene under culture conditions can be detected by fluorescence intensity. This cell line has been used to screen the Tox21 10K compound library and to identify the compounds that activate the GR signaling.
# Tox21 Assay Protocol Summary: The GR-bla HeLa cells were dispensed at 1500 cells/6 ul/well in 1536-well black wall/clear bottom plates using a Multidrop Combi (ThermoFisher Scientific, Waltham, MA) dispenser. After the assay plates were incubated at a 37 C/5% CO2 incubator for 4 hours, 23 nL of compounds dissolved in DMSO, positive controls or DMSO only was transferred to the assay plate by a pintool station (Kalypsys, San Diego, CA). The plates were incubated at 37 C for 18 hours. After 1 uL of LiveBLAzerTM B/G FRET substrate was added using a Flying Reagent Dispenser (Aurora Discovery, San Diego, CA), the plates were incubated at room temperature for 2 hours, and fluorescence intensity was measured by an Envision plate reader (PerkinElmer, Shelton, CT).
SMILES,Potency,activation
CCCCCC/C=C/CCCCCCCC(=O)O,inactive,
CCCCC(CC)COC(=O)CCCCCCCC(=O)OCC(CC)CCCC (stereo not given),inactive,
CCCCC(CC)C(=O)OCCOCCOCCOC(=O)C(CC)CCCC (stereo not given),inactive,
Cc1cc(O)cc(C)c1Cl,,-1.89%
Cc1cc(NS(=O)(=O)c2ccc(N)cc2)no1,inactive,
C=C(C)C(=O)OCCC[Si](OC)(OC)OC,inactive,
CCCCNC(N)=O,inactive,
OC1CCCC1,inactive,
CC#C[C@]1(O)CC[C@H]2[C@@H]3CCC4=CC(=O)CCC4=C3[C@@H](c3ccc(N(C)C)cc3)C[C@@]21C,inactive,
NC(=O)/N=N/C(N)=O,inactive,
O=C1CCCCC1,inactive,
CS(=O)(=O)c1ccc([C@@H](O)[C@@H](CO)NC(=O)C(Cl)Cl)cc1,inactive,
O=C(c1ccc(O)cc1)c1ccc(O)cc1O,,-4.72% [at 79.2 µM]
CC1COc2ccccc2N1C(=O)C(Cl)Cl (stereo not given),inactive,
O=C(O)c1ccc([N+](=O)[O-])cc1,inactive,
OCCOCCOCCOCCO,inactive,
NC(=O)NNc1ccccc1,inactive,
O=Nc1ccc(O)cc1,inactive,
O=C(c1cc(O)c(O)c(O)c1)c1ccc(O)c(O)c1O,inactive,
Cc1cc(=O)[nH]c(C(C)C)n1,inactive,

SMILES,Potency,activation
CC(=O)Nc1ccc(C(=O)O)cc1,inactive,
C=C(C)C(=O)OCC(CC)(COC(=O)C(=C)C)COC(=O)C(=C)C,inactive,
CCCCCCCCCCC=CC1CC(=O)OC1=O (stereo not given),inactive,
C[C@@H]1O[C@@H](OC[C@H]2O[C@@H](Oc3c(-c4ccc(O)c(O)c4)oc4cc(O)cc(O)c4c3=O)[C@H](O)[C@@H](O)[C@@H]2O)[C@H](O)[C@H](O)[C@H]1O,inactive,
Cc1ccc(C(=O)O)o1,inactive,
Clc1ccc(Cl)c(Cl)c1Cl,inactive,
Cc1cc(Cc2ccc(N)c(C)c2)ccc1N,inactive,
CCCCOCCOCCOC(=O)CCCCC(=O)OCCOCCOCCCC,inactive,
CCCCCCCCC,inactive,
CCCCCCOC(C)=O,inactive,
CC(C)Cc1ccccc1,inactive,
CCOC(=O)/C=C\C(=O)OCC,inactive,
CC(C)(C)C1CCC(O)CC1 (stereo not given),inactive,
CC(C)(C)C(=O)C1C(=O)c2ccccc2C1=O,inactive,
CCc1ccc(O)cc1,inactive,
O=C(Oc1ccccc1)c1ccc(O)cc1,inactive,
NCCNCCNCCNCCN,inactive,
C=C1CC[C@H](O)CC1=C/C=C1\CCC[C@]2(C)[C@@H]([C@H](C)/C=C/[C@H](C)C(C)C)CC[C@@H]12,inactive,
O=S(=O)(O)c1cc(S(=O)(=O)O)c2c(N=Nc3ccccc3)c(O)ccc2c1,inactive,
O=C1N=C(O)CN1/N=C/c1ccc(-c2ccc([N+](=O)[O-])cc2)o1,inactive,
